PubChem BioAssay (NCI)
The panel holds about 83,000 compounds, 20% with a hit somewhere; the sample as a whole holds those more often.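 A percent growth of 40 corresponds to 60% growth inhibition; 0 means no net growth; -100 means all cells died. Active threshold: below 10.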 The source made the active and inactive calls.

How the values were obtained:
Test in all cases: NCI-60 one-dose screen, 48 h (100 = growth as untreated, 0 = no growth, -100 = all killed)
HCT-15 colon = conditions: 10 µM unless noted
HT29 colon = conditions: 10 µM unless noted
SNB-75 CNS = conditions: 10 µM unless noted
SNB-19 CNS = conditions: 10 µM unless noted
U251 CNS = conditions: 10 µM unless noted
PC-3 prostate = conditions: 10 µM unless noted
SK-MEL-5 melanoma = conditions: 10 µM unless noted
UACC-62 melanoma = conditions: 10 µM unless noted
LOX IMVI melanoma = conditions: 10 µM
SK-MEL-28 melanoma = conditions: 10 µM unless noted

Measured: growth

O=C(NNc1ccccc1)OCc1ccccc1
inactive: HCT-15 colon 73% | HT29 colon 97.7% | SNB-75 CNS 114% | SNB-19 CNS 97.5% | U251 CNS 80.4% | PC-3 prostate 54.1% | SK-MEL-5 melanoma 101% | UACC-62 melanoma 28.1% | LOX IMVI melanoma 20.8% | SK-MEL-28 melanoma 105%

Oc1c(Cl)cc(Cl)cc1C=NCC1CCC(CN=Cc2cc(Cl)cc(Cl)c2O)CC1 (centres undefined)
inactive: HCT-15 colon 84.9% | HT29 colon 103% | SNB-75 CNS 66.9% | SNB-19 CNS 79.8% | U251 CNS 83% | PC-3 prostate 77.6% | SK-MEL-5 melanoma 94.4% | UACC-62 melanoma 97.7% | LOX IMVI melanoma 69.6% | SK-MEL-28 melanoma 89.2%

NC1=C(Br)C(=O)c2ncccc2C1=O
inactive: HT29 colon 49.1% | PC-3 prostate 11.9%
active: HCT-15 colon 2.56% | SNB-75 CNS -84.2% | SNB-19 CNS -86.7% | U251 CNS -82.2% | SK-MEL-5 melanoma -98.3% | UACC-62 melanoma -96.3% | LOX IMVI melanoma -71.2% | SK-MEL-28 melanoma -87.4%

CCCOC(=O)c1nc(N(CC2CCCCC2)C(=O)NC)sc1/N=C/c1ccccc1
active: HCT-15 colon -70.3% | HT29 colon -37.7% | SNB-75 CNS -11.1% | U251 CNS 5.96% | SK-MEL-5 melanoma -11.9% | UACC-62 melanoma 4.74%
inactive: SNB-19 CNS 24.5% | PC-3 prostate 25.3% | SK-MEL-28 melanoma 35%

CN1CCC(c2ccccc2)(c2ccccc2)C(=O)C1
inactive: HCT-15 colon 70.2% | HT29 colon 81.7% | SNB-75 CNS 58% | SNB-19 CNS 90.7% | U251 CNS 91.3% | PC-3 prostate 85.7% | SK-MEL-5 melanoma 97.7% | UACC-62 melanoma 93.6% | SK-MEL-28 melanoma 119%

CN(C)CCN(C)CC(C)(C)C(=O)/C=C/c1ccc(Cl)c(Cl)c1
active: HCT-15 colon -86.4% [100 µM] | HT29 colon -77.5% [100 µM] | SNB-75 CNS -99.3% [100 µM] | SNB-19 CNS -98.6% [100 µM] | U251 CNS -95.1% [100 µM] | PC-3 prostate -87.2% [100 µM] | SK-MEL-5 melanoma -99.3% [100 µM] | UACC-62 melanoma -95.6% [100 µM] | SK-MEL-28 melanoma -98.6% [100 µM]

CCOC(=O)C1(C)CCCC1N (centres undefined)
inactive: HCT-15 colon 108% | HT29 colon 116% | SNB-75 CNS 86.3% | SNB-19 CNS 93.6% | U251 CNS 110% | PC-3 prostate 104% | SK-MEL-5 melanoma 98% | UACC-62 melanoma 91.6% | SK-MEL-28 melanoma 109%

Oc1ccc(Cl)cc1C(c1cc(Cl)ccc1O)C(Cl)(Cl)Cl
inactive: SNB-19 CNS 24% | U251 CNS 11.8% | SK-MEL-5 melanoma 29.1% | SK-MEL-28 melanoma 38.8%
active: HCT-15 colon 3.95% | HT29 colon 4.03% | SNB-75 CNS 4.39% | PC-3 prostate 6.26% | LOX IMVI melanoma -62.8%

Oc1c(C(Nc2ccccc2)c2ccccc2)ccc2cccnc12 (centres undefined)
inactive: HCT-15 colon 29.4% | HT29 colon 44.5% | SNB-75 CNS 70.8% | SNB-19 CNS 46.8% | U251 CNS 25.7% | PC-3 prostate 28.9% | SK-MEL-5 melanoma 19.7% | UACC-62 melanoma 31.4% | LOX IMVI melanoma 31.6% | SK-MEL-28 melanoma 53.3%

CC(C)(C)c1ccc(CCO)cc1
inactive: HCT-15 colon 109% | HT29 colon 110% | SNB-75 CNS 96.7% | SNB-19 CNS 95.7% | U251 CNS 103% | PC-3 prostate 99.8% | SK-MEL-5 melanoma 95.6% | UACC-62 melanoma 89.5% | LOX IMVI melanoma 99.5% | SK-MEL-28 melanoma 121%

CCCCCCCCCCCC[n+]1ccc(CCCCCCCCC)cc1
active: HCT-15 colon -48% | HT29 colon -84% | SNB-75 CNS -70% | SNB-19 CNS -74.5% | U251 CNS -94.6% | PC-3 prostate -51.6% | SK-MEL-5 melanoma -96.8% | UACC-62 melanoma -76.9% | LOX IMVI melanoma -94.6% | SK-MEL-28 melanoma -70.9%

CN(C)CCSC1=Nc2ccc(Cl)cc2C(c2ccccc2Cl)N(C)C1 (centres undefined)
inactive: HCT-15 colon 62.5% | HT29 colon 50.9% | SNB-75 CNS 11.9% | SNB-19 CNS 63.1% | U251 CNS 71.2% | PC-3 prostate 48.5% | SK-MEL-5 melanoma 68.7% | UACC-62 melanoma 29.2% | SK-MEL-28 melanoma 70.9%

NC(=S)Nc1ccc2c(c1)Cc1ccccc1-2
inactive: HCT-15 colon 95.7% | HT29 colon 87.8% | SNB-75 CNS 73.8% | SNB-19 CNS 87.7% | U251 CNS 83.7% | PC-3 prostate 71% | SK-MEL-5 melanoma 88.9% | UACC-62 melanoma 77.3% | LOX IMVI melanoma 91.4% | SK-MEL-28 melanoma 103%

CC(=O)N1CC(=O)NC1=S
inactive: HCT-15 colon 99.9% | HT29 colon 106% | SNB-75 CNS 89.2% | SNB-19 CNS 101% | U251 CNS 94.8% | PC-3 prostate 97.9% | SK-MEL-5 melanoma 103% | UACC-62 melanoma 96.1% | LOX IMVI melanoma 98.5% | SK-MEL-28 melanoma 108%

CN(Cc1ccccc1)c1ccc(SC#N)cc1
inactive: HCT-15 colon 71.8% | HT29 colon 52.3% | SNB-75 CNS 81.3% | SNB-19 CNS 93.3% | U251 CNS 73.4% | PC-3 prostate 27.4% | SK-MEL-5 melanoma 98.2% | UACC-62 melanoma 97% | LOX IMVI melanoma 45% | SK-MEL-28 melanoma 101%

Oc1ccc(Br)cc1Sc1cc(Br)ccc1O
active: SK-MEL-5 melanoma 2.54% | UACC-62 melanoma 7.3%
inactive: HCT-15 colon 36.6% | HT29 colon 116% | SNB-75 CNS 59.4% | SNB-19 CNS 41.3% | U251 CNS 46.9% | PC-3 prostate 65.4% | LOX IMVI melanoma 43.6% | SK-MEL-28 melanoma 38.9%

COc1cc(-c2ccc(-[n+]3nc(-c4ccc([N+](=O)[O-])cc4)nn3-c3ccc([N+](=O)[O-])cc3)c(OC)c2)ccc1-[n+]1nc(-c2ccc([N+](=O)[O-])cc2)nn1-c1ccc([N+](=O)[O-])cc1
inactive: HCT-15 colon 29.7% | SNB-19 CNS 40.8% | U251 CNS 43.9% | PC-3 prostate 47.9% | SK-MEL-5 melanoma 47.4% | UACC-62 melanoma 85.9% | SK-MEL-28 melanoma 73.1%
active: HT29 colon -6.65% | SNB-75 CNS -35.8% | LOX IMVI melanoma -75.5%

COC(=O)c1ccc(=O)c2nc3/c(=C/O)c(O)cc(=O)c3[nH]c12
active: U251 CNS 7.56% | UACC-62 melanoma -3.09%
inactive: HCT-15 colon 10.1% | HT29 colon 29.4% | SNB-75 CNS 12.6% | SNB-19 CNS 11.6% | PC-3 prostate 30.5% | SK-MEL-5 melanoma 22% | LOX IMVI melanoma 19% | SK-MEL-28 melanoma 34.2%

N#CC(=C1SCS1)[N+](=O)[O-]
active: HT29 colon 1.29% | SK-MEL-5 melanoma 5.48%
inactive: HCT-15 colon 12.3% | SNB-75 CNS 40.5% | SNB-19 CNS 41.2% | U251 CNS 14.4% | PC-3 prostate 28.8% | UACC-62 melanoma 38.1% | LOX IMVI melanoma 17% | SK-MEL-28 melanoma 37.8%

CCCN(CCC)C(=O)c1ccc(C)cc1
inactive: HCT-15 colon 100% | HT29 colon 96% | SNB-75 CNS 105% | SNB-19 CNS 98.2% | U251 CNS 85.5% | PC-3 prostate 86.5% | SK-MEL-5 melanoma 92.2% | UACC-62 melanoma 97.2% | LOX IMVI melanoma 95.4% | SK-MEL-28 melanoma 105%

O=C(Nc1ccc(Cl)c(Cl)c1)OCc1ccco1
active: SNB-75 CNS 8.5%
inactive: HCT-15 colon 29.7% | HT29 colon 34% | SNB-19 CNS 63.3% | U251 CNS 43.1% | PC-3 prostate 54.1% | SK-MEL-5 melanoma 30.6% | UACC-62 melanoma 25.5% | SK-MEL-28 melanoma 74.1%

O=[N+]([O-])C=C(c1ccccc1)c1ccccc1
inactive: HCT-15 colon 42.7% | HT29 colon 91.7% | SNB-75 CNS 59.4% | SNB-19 CNS 85.5% | U251 CNS 80.1% | PC-3 prostate 76.5% | SK-MEL-5 melanoma 88.3% | UACC-62 melanoma 56.9% | SK-MEL-28 melanoma 90.4%

CCCc1cc(=O)oc2c3c(c4c(c12)OC(C)(C)CC4)OC(C)[C@H](C)[C@@H]3O (some centres undefined)
inactive: HCT-15 colon 55.5% | HT29 colon 58.8% | SNB-75 CNS 91.5% | SNB-19 CNS 94.4% | U251 CNS 75.1% | PC-3 prostate 42.7% | SK-MEL-5 melanoma 86.9% | UACC-62 melanoma 68.9% | LOX IMVI melanoma 83.1% | SK-MEL-28 melanoma 93.1%

N=C(N)Sc1cccc[n+]1[O-]
active: LOX IMVI melanoma -30.9%
inactive: HCT-15 colon 32.8% | HT29 colon 50.3% | SNB-75 CNS 61.5% | SNB-19 CNS 59% | U251 CNS 41.5% | PC-3 prostate 38.1% | SK-MEL-5 melanoma 56.2% | UACC-62 melanoma 23.2% | SK-MEL-28 melanoma 26.1%

CCCCCCN(CCCCCC)CCCNc1nccc2ccccc12
active: HT29 colon -11.6% | U251 CNS 9.66% | SK-MEL-5 melanoma -91.3% | LOX IMVI melanoma -39.3%
inactive: HCT-15 colon 17% | SNB-75 CNS 33.5% | SNB-19 CNS 20.3% | PC-3 prostate 20.4% | UACC-62 melanoma 21.8% | SK-MEL-28 melanoma 13.1%

CCOC(=O)c1cc(CC)sc1NC(=O)CC(C)=O
inactive: HCT-15 colon 19.9% | HT29 colon 47.8% | SNB-75 CNS 44.8% | SNB-19 CNS 29.8% | U251 CNS 34.7% | PC-3 prostate 36.2% | SK-MEL-5 melanoma 54.3% | UACC-62 melanoma 60.4% | SK-MEL-28 melanoma 96.7%

O=C1C=CC(=O)N1C1CCCCCCCCCCC1
inactive: HCT-15 colon 88.6% | HT29 colon 45.2% | SNB-75 CNS 79.4% | SNB-19 CNS 97.1% | U251 CNS 91.6% | PC-3 prostate 86.9% | SK-MEL-5 melanoma 92.9% | UACC-62 melanoma 88.8% | SK-MEL-28 melanoma 91%

CN(C)c1ccc(C(C#N)(c2ccccc2)c2ccc(N(C)C)cc2)cc1
inactive: HCT-15 colon 71.8% | HT29 colon 14.6% | SNB-75 CNS 57.1% | SNB-19 CNS 63.7% | PC-3 prostate 69.4% | SK-MEL-5 melanoma 81.6% | UACC-62 melanoma 70.5% | LOX IMVI melanoma 51.1% | SK-MEL-28 melanoma 60.2%
active: U251 CNS 7.62%

CC1(O)CCCCCC1
inactive: HCT-15 colon 102% | HT29 colon 110% | SNB-75 CNS 86.3% | SNB-19 CNS 97.6% | U251 CNS 101% | PC-3 prostate 103% | SK-MEL-5 melanoma 101% | UACC-62 melanoma 100% | LOX IMVI melanoma 94.2% | SK-MEL-28 melanoma 106%

O=C(CCl)N1c2ccccc2Sc2c1ccc1ccccc21
inactive: HCT-15 colon 39% | HT29 colon 69.4% | SNB-75 CNS 60.2% | SNB-19 CNS 88.9% | U251 CNS 63.8% | PC-3 prostate 70.6% | SK-MEL-5 melanoma 84.5% | UACC-62 melanoma 78% | SK-MEL-28 melanoma 111%
